PubChem BioAssay (EPA / NIEHS)
Records with an inconclusive call do not appear. Active and inactive are the calls of the source. How the source made its calls, unless noted: active means hit-call score of the fitted dose curve at least 0.9, where 1 is the maximum; inactive means score below 0.9.

Legend:
[1] = read-out: Transforming Growth Factor (TGFB1), TGFB1 (gene 7040); assay: LTEA_HepaRG_TGFB1: Life Technologies and Expression Analysis (LTEA) Assay for Transforming Growth Factor (TGFB1) Transporter using HepaRG (AID 2283533); conditions: mRNA level, 48 h; actives raise or lower the signal
In short: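 HepaRG, 48 h post-plating, switched to serum-free induction medium; chemicals 100 uM top, half-log, 8 pts, 0.5% DMSO, dup; 48 h exposure; RNA → Fluidigm TaqMan qRT-PCR; norm ACTB/GAPDH/POLR2A; bidirectional fit vs DMSO.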

TIMP1, TIMP1 (gene 7076) = assay: LTEA_HepaRG_TIMP1: Life Technologies and Expression Analysis (LTEA) Assay for TIMP1 using HepaRG (AID 2283534); conditions: mRNA level, 48 h; actives raise or lower the signal
In short: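 Readout is TIMP1 mRNA level measured by qRT-PCR and normalized to three housekeeping genes. Human HepaRG cells were treated for 48 h in duplicate at eight concentrations up to 100 uM (0.5% DMSO); gain or loss fitted against DMSO.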

[2] = read-out: Tumor necrosis factor receptor 1 (TNFRSF1A), TNFRSF1A (gene 7132); assay: LTEA_HepaRG_TNFRSF1A: Life Technologies and Expression Analysis (LTEA) Assay for Tumor necrosis factor receptor 1 (TNFRSF1A) using HepaRG (AID 2283535); conditions: mRNA level, 48 h; actives raise or lower the signal
In short: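 Read-out is TNFRSF1A transcript level by TaqMan qRT-PCR, normalized to three housekeeping genes, scored as gain or loss of signal versus 0.5% DMSO. Human HepaRG cells received test chemicals for 48 h at up to 100 uM (half-log series).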

[3] = read-out: Thyroid Hormone Responsive (THRSP), THRSP (gene 7069); assay: LTEA_HepaRG_THRSP: Life Technologies and Expression Analysis (LTEA) Assay for Thyroid Hormone Responsive (THRSP) using HepaRG (AID 2283536); conditions: mRNA level, 48 h; actives raise or lower the signal
In short: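 mRNA induction or loss relative to 0.5% DMSO vehicle was fitted bidirectionally across an eight-point curve whose highest exposure was 100 uM. Human HepaRG liver cells received chemicals in duplicate over 48 h before RNA extraction.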

[4] = read-out: Cellular tumor antigen p53 (Homo sapiens) (UniProt P04637); assay: LTEA_HepaRG_TP53: Life Technologies and Expression Analysis (LTEA) Assay for Tumor Protein P53 (TP53) using HepaRG (AID 2283537); conditions: mRNA level, 48 h; actives raise or lower the signal
In short: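 Differentiated HepaRG cells in serum-free induction medium exposed 48 h in duplicate to 8 half-log concentrations, top 100 uM, 0.5% DMSO. TP53 mRNA by TaqMan qRT-PCR (Fluidigm), normalized to ACTB, GAPDH, POLR2A; fitted bidirectionally versus DMSO.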

[5] = read-out: UDP glucuronosyltransferase (UGT1A1), UGT1A1 (gene 54658); assay: LTEA_HepaRG_UGT1A1: Life Technologies and Expression Analysis (LTEA) Assay for UDP glucuronosyltransferase (UGT1A1) using HepaRG (AID 2283538); conditions: mRNA level, 48 h; actives raise or lower the signal
In short: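 Differentiated human HepaRG cells in serum-free induction medium were exposed in duplicate for 48 h to eight half-log concentrations up to 100 uM in 0.5% DMSO. UGT1A1 mRNA was quantified by TaqMan qRT-PCR, normalized to ACTB, GAPDH and POLR2A, and fitted bidirectionally against DMSO.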

[6] = read-out: UDP glucuronosyltransferase (UGT1A6), UGT1A6 (gene 54578); assay: LTEA_HepaRG_UGT1A6: Life Technologies and Expression Analysis (LTEA) Assay for UDP glucuronosyltransferase (UGT1A6) using HepaRG (AID 2283539); conditions: mRNA level, 48 h; actives raise or lower the signal
In short: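 HepaRG, 48 h post-plating switch to serum-free induction medium; chemical 48 h, 100 uM top, half-log x8, duplicate, 0.5% DMSO. Phenobarbital 1mM induction control. UGT1A6 mRNA by TaqMan qRT-PCR; gain/loss fit vs DMSO.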

[7] = read-out: X-box binding protein 1 (XBP1), XBP1 (gene 7494); assay: LTEA_HepaRG_XBP1: Life Technologies and Expression Analysis (LTEA) Assay for X-box binding protein 1 (XBP1) using HepaRG (AID 2283540); conditions: mRNA level, 48 h; actives raise or lower the signal
In short: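 Transcript levels of XBP1, measured by qRT-PCR and normalised to three housekeeping genes, were fitted bidirectionally relative to 0.5% DMSO controls. Human HepaRG cells received eight-point half-log dilutions from 100 uM for 48 h.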

[8] = LTEA_HepaRG_LDH_cytotoxicity: Cytotoxicity Assessment in the Life Technologies and Expression Analysis (LTEA) Assay (AID 2283563; active means hit-call score of the fitted dose curve at least 0.9, where 1 is the maximum;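 on AC50: LDH activity released into spent culture medium as a marker of cell death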)
In short: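 Cells were thawed and plated for 48 h. Medium was then replaced with serum-free induction medium. Chemicals (8 half-log points, maximum 100 uM, 0.5% DMSO) were added in duplicate for 48 h, after which spent medium was assayed for LDH.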

[9] = ATG_XTT_Cytotoxicity: Cytotoxicity Assessment in the Attagene TRANS-FACTORIAL HepG2 Assay (AID 2283584; active means hit-call score of the fitted dose curve at least 0.9, where 1 is the maximum;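 on AC50: cells exposed to compound for 24 h before reading; active means loss of viability signal versus DMSO baseline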)
In short: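 Cells: human HepG2, transiently transfected with MRTU reporter constructs. Exposure 24 h. Readout: XTT, cell number. Baseline/neg ctrl DMSO; loss-of-signal scored.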

Measured: AC50

Sequence of Cellular tumor antigen p53 (Homo sapiens) (P04637 whole entry, looked up): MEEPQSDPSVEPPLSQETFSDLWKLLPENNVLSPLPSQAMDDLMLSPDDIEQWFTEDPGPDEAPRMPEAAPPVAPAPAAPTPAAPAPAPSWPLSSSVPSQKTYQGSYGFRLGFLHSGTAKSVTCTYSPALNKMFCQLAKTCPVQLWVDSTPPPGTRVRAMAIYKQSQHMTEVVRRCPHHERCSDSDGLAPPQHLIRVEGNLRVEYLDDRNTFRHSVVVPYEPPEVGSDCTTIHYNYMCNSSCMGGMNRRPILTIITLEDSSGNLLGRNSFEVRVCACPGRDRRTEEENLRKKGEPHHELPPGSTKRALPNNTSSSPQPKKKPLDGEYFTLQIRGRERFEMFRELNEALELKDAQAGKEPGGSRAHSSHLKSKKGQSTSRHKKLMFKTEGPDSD

Cn1c(=O)c2[nH]cnc2n(C)c1=O
active: [2] 0.276 µM
inactive: all other assays above

CCCc1ccccc1
not listed: [9]
inactive: all other assays above

CC1(C)C(=O)N(Cl)C(=O)N1Cl
inactive: all assays above

OC(Cn1cncn1)(Cn1cncn1)c1ccc(F)cc1F
inactive: all assays above

C=CN1CCCC1=O
inactive: all assays above

CCOc1ccc2[nH]cc(C(=O)NCc3ccccc3)c(=O)c2n1
not listed: [4] | [9]
inactive: all other assays above

OCCOCCOCCO
inactive: all assays above

Cc1nc(-c2ccccn2)ncc1C(=O)Nn1cc(C)c2cc(F)ccc21
active: [5] 12 µM | [6] 78.5 µM
not listed: [4] | [9]
inactive: all other assays above

NNC(=O)c1ccncc1
inactive: all assays above

O=S1(=O)CCCO1
inactive: all assays above

c1ccc2ncccc2c1
not listed: [9]
inactive: all other assays above

CC(C)c1nnc2ccc(-c3ocnc3-c3cc(F)ccc3F)cn12
active: [3] 9.92 µM | [5] 0.836 µM | [6] 80.3 µM | [7] 39 µM
not listed: [9]
inactive: all other assays above

OCc1ccccc1
not listed: [4] | [9]
inactive: all other assays above

O=C1CN(N=Cc2ccc([N+](=O)[O-])o2)C(=O)N1
active: [3] 9.92 µM
inactive: all other assays above

c1ccc2cc3ccccc3cc2c1
active: [5] 13.1 µM
not listed: [9]
inactive: all other assays above

CCCCCCCC1CCC(=O)O1 (stereo not given)
not listed: [8] | [9]
inactive: all other assays above

O=C(O)c1ccc2c(c1)nc(C(=O)NC1CCN(C3CC3)CC1)n2Cc1cc(-c2ccc(Cl)s2)on1
not listed: [9]
inactive: all other assays above

CCCCCCCC/C=C\CCCCCCCC(=O)OC[C@@H](O)[C@H]1OC[C@H](O)[C@H]1O
inactive: all assays above

CCCCCCCCN(C)C
inactive: all assays above

CCCCOC(=O)c1ccccc1
not listed: [9]
inactive: all other assays above

CCN(CC)C(=S)SSC(=S)N(CC)CC
inactive: all assays above

NC(=O)NN=Cc1ccc([N+](=O)[O-])o1
active: [4] 9.92 µM
inactive: all other assays above

CCCCCCCCCCCCCCCCOS(=O)(=O)O
active: TIMP1, TIMP1 (gene 7076) 0.351 µM | [3] 41.1 µM | [9] 79 µM
inactive: all other assays above

CCCCC(CC)C(=O)OCCOCCOCCOC(=O)C(CC)CCCC (stereo not given)
active: [2] 78.2 µM
not listed: [9]
inactive: all other assays above

c1ccc(C(O[C@@H]2CCCN(CCc3ccc4c(c3)OCO4)C2)c2ccccc2)cc1
active: [1] 9.92 µM | [2] 85.9 µM | [4] 75.4 µM | [5] 79.1 µM | [6] 83 µM | [8] 74.7 µM
inactive: TIMP1, TIMP1 (gene 7076) | [3] | [7]

CCc1cccc(CC)c1N
inactive: all assays above

OC(CCl)CCl
inactive: all assays above

CCCCN1C(=O)[C@@H]([C@H](O)C2CCCCC2)NC(=O)C12CCN(Cc1ccc(Oc3ccc(C(=O)O)cc3)cc1)CC2
inactive: TIMP1, TIMP1 (gene 7076) | [4]
active: [1] 0.34 µM | [2] 6.08 µM | [3] 1.27 µM | [5] 2.79 µM | [6] 10 µM | [7] 3.25 µM | [8] 37.5 µM

Cn1cc[nH]c1=S
inactive: all assays above

CCn1nc(C)c2c1C(=O)NCC(c1ccc(O)cc1)=N2
active: [5] 34.1 µM
not listed: [9]
inactive: all other assays above

CCOC(N)=O
not listed: [9]
inactive: all other assays above

CCCCCCCCCCCCCCO
inactive: all assays above

CCCCCCCCCC
not listed: [9]
inactive: all other assays above
